The supplement of paper PMC10849652
Targets with a hit are over-represented here; the source holds about 7,900 in all. About 0.6% of all pairs of compound and target were hits.

Experiments:
Assay in all cases: log2 fold change, soluble protein after heating vs DMSO (PISA); higher = thermal stabilisation; K562 cells, 10 uM, 30 min; active = over 0.2 and 3.5 SD of the protein, either way, in both replicates (recomputed)
[1] = compound: COC1=CC=C(C=C1)CN2C=CC3=C2C=C(C=C3)C(=O)NO
Summary of the method: (§1)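 Soluble protein was defined as the supernatant after 21,000xg for 90 min. It came from K562 cells at 2×10^6 cells/mL given 10 μM compound for 30 min, heated in aliquots for 3 min across 48°C-58°C, pooled, and extracted in PBS with 0.5% NP-40 at 4°C, and was quantified by TMTpro 16plex LC-MS/MS with equalised channel sums. Thermal stability against control samples, from duplicates, is reported as log2 fold change.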

[2] = compound: CON(C)C(=O)N1N=C(c2cc(F)ccc2F)S[C@@]1(CCCN)c1ccccc1 [filanesib]
Summary of the method: as §1

[3] = compound: CO[C@H]1C[C@@H]2CC[C@@H](C)[C@@](O)(O2)C(=O)C(=O)N2CCCC[C@H]2C(=O)O[C@H]([C@H](C)C[C@@H]2CC[C@H](n3cnnn3)[C@H](OC)C2)CC(=O)[C@H](C)/C=C(\C)[C@@H](O)[C@@H](OC)C(=O)[C@H](C)C[C@H](C)/C=C/C=C/C=C/1C [zotarolimus]
Summary of the method: as §1

[4] = compound: COc1cc(C(=O)O)ccc1NC(=O)[C@@H]1N[C@@H](CC(C)(C)C)[C@](C#N)(c2ccc(Cl)cc2F)[C@H]1c1cccc(Cl)c1F [idasanutlin]
Summary of the method: as §1

[5] = compound: COc1cc(Nc2ncc3c(n2)-c2ccc(Cl)cc2C(c2c(F)cccc2OC)=NC3)ccc1C(=O)O [alisertib]
Summary of the method: as §1

[6] = compound: COc1cc2nc(-c3cc(F)ccc3O)nc(N[C@@H]3CNC[C@H]3C(C)(C)O)c2cc1OC
Summary of the method: as §1

[7] = compound: COc1cc2ncnc(Nc3ccc(F)c(Cl)c3)c2cc1OCCCN1CCOCC1 [gefitinib]
Summary of the method: as §1

[8] = compound: COc1cccc2cc(-c3nc([C@H]4CC[C@H](C(=O)O)CC4)n4ncnc(N)c34)[nH]c12
Summary of the method: as §1

[9] = compound: CS(=O)(=O)CCNCc1ccc(-c2ccc3ncnc(Nc4ccc(OCc5cccc(F)c5)c(Cl)c4)c3c2)o1 [lapatinib]
Summary of the method: as §1

[10] = compound: CS(=O)(=O)N1CCN(Cc2cc3nc(-c4cccc5[nH]ncc45)nc(N4CCOCC4)c3s2)CC1 [pictilisib]
Summary of the method: as §1

Measured: log2 fold change

ACSL5 isoform 3 (UniProt Q9ULC5)
inactive: [1] -0.023 | [2] -0.118 | [3] 0.073 | [4] -0.148 | [5] -0.009 | [6] -0.259 | [7] 0.068 | [8] 0.074 | [9] 0.074 | [10] 0.065

APLP2 (UniProt Q06481)
active: [2] 0.219
inactive: [1] 0.036 | [3] 0.002 | [4] 0.058 | [5] -0.039 | [6] 0.038 | [7] 0.106 | [8] -0.04 | [9] 0.09 | [10] 0.091

AHSA1 (UniProt O95433)
Sequence of UniProt O95433 (O95433 whole entry, looked up): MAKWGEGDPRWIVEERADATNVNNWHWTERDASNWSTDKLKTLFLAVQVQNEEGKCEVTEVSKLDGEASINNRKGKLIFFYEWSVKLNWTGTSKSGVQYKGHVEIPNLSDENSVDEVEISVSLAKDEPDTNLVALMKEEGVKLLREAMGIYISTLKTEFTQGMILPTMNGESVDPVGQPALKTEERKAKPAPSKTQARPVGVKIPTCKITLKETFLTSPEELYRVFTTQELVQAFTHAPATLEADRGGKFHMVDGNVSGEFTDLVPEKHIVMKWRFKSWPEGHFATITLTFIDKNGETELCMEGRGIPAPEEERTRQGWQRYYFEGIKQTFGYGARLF
inactive: [1] -0.029 | [2] -0.061 | [3] 0.003 | [4] -0.064 | [5] -0.037 | [6] 0.109 | [7] 0.022 | [8] 0.031 | [9] -0.02 | [10] -0.023

APOH (UniProt P02749)
inactive: [1] 0.03 | [2] -0.156 | [3] -0.696 | [5] 0.151 | [6] -0.059 | [7] -0.307 | [8] 0.529 | [9] -0.197 | [10] -0.537
active: [4] 1.05

ATP23 (UniProt Q9Y6H3)
inactive: [1] 0.003 | [2] -0.082 | [3] 0.005 | [4] 0.032 | [5] -0.033 | [6] -0.096 | [7] -0.062 | [8] 0.067 | [9] 0.007 | [10] 0.018

ACOX3 (UniProt O15254)
inactive: [1] 0.138 | [2] 0.042 | [3] -0.037 | [4] 0.074 | [5] 0.555 | [6] -0.106 | [7] 0.116 | [8] 0.144 | [9] 0.41

BUB1B isoform 3 (UniProt O60566)
Sequence of UniProt O60566 (O60566 whole entry, looked up): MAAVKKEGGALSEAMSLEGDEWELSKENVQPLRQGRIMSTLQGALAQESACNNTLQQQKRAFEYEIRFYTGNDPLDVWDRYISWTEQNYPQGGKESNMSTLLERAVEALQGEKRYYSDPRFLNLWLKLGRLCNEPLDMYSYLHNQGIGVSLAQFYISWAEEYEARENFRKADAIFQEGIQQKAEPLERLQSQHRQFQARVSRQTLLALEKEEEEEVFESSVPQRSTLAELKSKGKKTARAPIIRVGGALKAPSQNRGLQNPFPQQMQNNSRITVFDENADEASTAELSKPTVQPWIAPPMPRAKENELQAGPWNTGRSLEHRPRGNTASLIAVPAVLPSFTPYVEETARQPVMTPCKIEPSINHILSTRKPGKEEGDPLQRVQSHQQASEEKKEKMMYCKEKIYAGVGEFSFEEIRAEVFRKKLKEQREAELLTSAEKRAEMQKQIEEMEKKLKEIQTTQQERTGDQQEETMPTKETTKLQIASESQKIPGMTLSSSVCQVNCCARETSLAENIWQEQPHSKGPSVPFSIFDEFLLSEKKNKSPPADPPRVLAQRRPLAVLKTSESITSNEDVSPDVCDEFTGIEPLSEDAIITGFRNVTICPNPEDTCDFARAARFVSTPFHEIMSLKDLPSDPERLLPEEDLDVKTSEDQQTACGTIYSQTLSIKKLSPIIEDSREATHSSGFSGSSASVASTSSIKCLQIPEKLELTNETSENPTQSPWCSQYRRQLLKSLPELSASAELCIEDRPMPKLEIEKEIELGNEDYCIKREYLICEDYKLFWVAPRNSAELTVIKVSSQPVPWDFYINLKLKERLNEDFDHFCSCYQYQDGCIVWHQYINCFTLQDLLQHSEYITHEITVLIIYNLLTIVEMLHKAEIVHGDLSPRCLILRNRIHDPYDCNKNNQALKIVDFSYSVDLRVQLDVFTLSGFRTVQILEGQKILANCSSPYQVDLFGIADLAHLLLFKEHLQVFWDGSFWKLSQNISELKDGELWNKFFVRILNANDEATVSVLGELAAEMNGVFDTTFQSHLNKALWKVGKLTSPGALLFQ
inactive: [1] 0.038 | [2] 0.103 | [3] 0.014 | [4] -0.014 | [5] 0.005 | [6] 0.001 | [7] 0.032 | [8] -0.098 | [9] 0.006 | [10] 0.065

ALG3 (UniProt Q92685)
Sequence of UniProt Q92685 (Q92685 whole entry, looked up): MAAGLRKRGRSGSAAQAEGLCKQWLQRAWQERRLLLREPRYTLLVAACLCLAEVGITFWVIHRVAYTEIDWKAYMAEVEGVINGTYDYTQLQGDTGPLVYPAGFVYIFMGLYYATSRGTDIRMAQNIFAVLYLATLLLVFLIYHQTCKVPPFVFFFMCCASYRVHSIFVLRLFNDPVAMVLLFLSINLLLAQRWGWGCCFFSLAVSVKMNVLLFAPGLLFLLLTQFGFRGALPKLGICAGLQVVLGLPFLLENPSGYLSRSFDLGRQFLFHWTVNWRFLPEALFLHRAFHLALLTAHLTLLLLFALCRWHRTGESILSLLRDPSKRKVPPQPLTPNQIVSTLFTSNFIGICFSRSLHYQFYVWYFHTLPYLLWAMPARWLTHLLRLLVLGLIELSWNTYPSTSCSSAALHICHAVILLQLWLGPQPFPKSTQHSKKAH
inactive: [1] 0.109 | [2] -0.095 | [3] 0.06 | [4] -0.212 | [5] -0.001 | [6] 0.035 | [7] -0.046 | [8] 0 | [9] 0.104 | [10] 0.006

BLVRB (UniProt P30043)
Sequence of UniProt P30043 (P30043 whole entry, looked up): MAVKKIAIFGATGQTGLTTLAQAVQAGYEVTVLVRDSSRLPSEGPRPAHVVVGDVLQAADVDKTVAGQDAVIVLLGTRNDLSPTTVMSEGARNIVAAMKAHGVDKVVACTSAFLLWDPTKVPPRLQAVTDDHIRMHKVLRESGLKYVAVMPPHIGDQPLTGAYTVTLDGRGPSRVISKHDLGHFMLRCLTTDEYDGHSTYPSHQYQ
inactive: [1] 0.113 | [2] -0.073 | [3] 0.024 | [4] -0.045 | [5] -0.07 | [6] 0.045 | [7] 0.061 | [8] 0.015 | [9] 0.071 | [10] 0.037

ATRN (UniProt O75882)
inactive: [1] -0.243 | [2] -0.037 | [3] 0 | [4] -0.032 | [5] 0.095 | [6] -0.004 | [7] 0.108 | [8] 0.111 | [9] 0.043 | [10] 0.153

ATP6V1H (UniProt Q9UI12)
inactive: [1] 0.035 | [2] -0.106 | [3] 0.055 | [4] -0.067 | [5] -0.1 | [6] -0.064 | [7] -0.121 | [8] -0.073 | [9] -0.009 | [10] -0.063

AFDN isoform 5 (UniProt P55196)
inactive: [1] 0.131 | [2] 0.014 | [3] 0.013 | [4] -0.06 | [5] 0 | [6] 0.034 | [7] -0.017 | [8] -0.009 | [9] -0.026 | [10] -0.009

ARMC10 (UniProt Q8N2F6)
inactive: [1] 0.011 | [2] 0.046 | [3] 0.107 | [4] -0.092 | [5] -0.039 | [6] 0.117 | [7] 0.004 | [8] -0.133 | [9] -0.01 | [10] 0.07

AGO1 (UniProt Q9UL18)
inactive: [1] -0.107 | [2] -0.015 | [3] -0.069 | [4] 0.009 | [5] 0.05 | [6] -0.031 | [7] -0.119 | [8] -0.029 | [9] 0.061 | [10] -0.002

ARL6IP6 (UniProt Q8N6S5)
inactive: [1] -0.113 | [2] -0.014 | [3] -0.03 | [4] -0.088 | [5] 0.004 | [6] -0.042 | [7] -0.021 | [8] 0.036 | [9] 0.004 | [10] 0.005

AP4S1 (UniProt Q9Y587)
Sequence of UniProt Q9Y587 (Q9Y587 whole entry, looked up): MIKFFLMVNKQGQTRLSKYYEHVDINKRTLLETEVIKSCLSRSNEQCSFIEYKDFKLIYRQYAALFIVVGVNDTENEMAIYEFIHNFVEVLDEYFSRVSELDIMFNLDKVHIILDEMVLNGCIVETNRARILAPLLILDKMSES
inactive: [1] -0.039 | [2] 0.029 | [3] 0.126 | [4] -0.061 | [5] -0.098 | [6] -0.002 | [7] -0.083 | [8] 0.036 | [9] -0.047

AFG1L (UniProt Q8WV93)
inactive: [1] -0.17 | [2] -0.239 | [3] 0.018 | [4] 0.016 | [5] -0.065 | [6] -0.18 | [7] -0.012 | [8] 0.107 | [9] 0.041

BCLAF1 (UniProt Q9NYF8)
Sequence of UniProt Q9NYF8 (Q9NYF8 whole entry, looked up): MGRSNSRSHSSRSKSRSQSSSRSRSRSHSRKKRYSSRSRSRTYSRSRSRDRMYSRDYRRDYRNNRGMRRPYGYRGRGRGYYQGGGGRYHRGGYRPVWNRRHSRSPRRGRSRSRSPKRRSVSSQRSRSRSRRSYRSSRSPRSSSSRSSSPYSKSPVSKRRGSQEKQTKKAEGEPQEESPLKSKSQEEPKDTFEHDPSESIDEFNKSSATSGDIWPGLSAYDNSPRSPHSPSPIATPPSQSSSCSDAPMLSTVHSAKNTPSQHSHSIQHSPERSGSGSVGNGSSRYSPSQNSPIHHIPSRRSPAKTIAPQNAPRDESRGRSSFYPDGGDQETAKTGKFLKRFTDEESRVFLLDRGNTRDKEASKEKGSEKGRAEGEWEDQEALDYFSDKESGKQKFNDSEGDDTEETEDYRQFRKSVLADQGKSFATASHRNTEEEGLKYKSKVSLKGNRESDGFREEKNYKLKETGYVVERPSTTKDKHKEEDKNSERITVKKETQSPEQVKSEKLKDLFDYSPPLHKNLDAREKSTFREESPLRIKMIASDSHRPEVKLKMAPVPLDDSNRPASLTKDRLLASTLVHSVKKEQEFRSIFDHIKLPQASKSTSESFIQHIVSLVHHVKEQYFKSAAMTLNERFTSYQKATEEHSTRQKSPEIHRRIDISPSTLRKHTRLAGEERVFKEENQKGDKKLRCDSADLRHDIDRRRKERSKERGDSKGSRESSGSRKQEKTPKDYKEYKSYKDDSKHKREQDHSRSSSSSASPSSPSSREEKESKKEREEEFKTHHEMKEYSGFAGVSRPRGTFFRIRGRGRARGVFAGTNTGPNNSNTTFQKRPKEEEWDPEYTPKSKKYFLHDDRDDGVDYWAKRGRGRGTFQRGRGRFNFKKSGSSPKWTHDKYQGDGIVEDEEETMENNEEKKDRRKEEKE
inactive: [1] -0.107 | [2] 0.103 | [3] 0.068 | [4] 0.127 | [5] 0.074 | [6] -0.215 | [7] 0.01 | [8] 0.033 | [9] 0.101 | [10] -0.109

ADH5 (UniProt P11766)
Sequence of UniProt P11766 (P11766 whole entry, looked up): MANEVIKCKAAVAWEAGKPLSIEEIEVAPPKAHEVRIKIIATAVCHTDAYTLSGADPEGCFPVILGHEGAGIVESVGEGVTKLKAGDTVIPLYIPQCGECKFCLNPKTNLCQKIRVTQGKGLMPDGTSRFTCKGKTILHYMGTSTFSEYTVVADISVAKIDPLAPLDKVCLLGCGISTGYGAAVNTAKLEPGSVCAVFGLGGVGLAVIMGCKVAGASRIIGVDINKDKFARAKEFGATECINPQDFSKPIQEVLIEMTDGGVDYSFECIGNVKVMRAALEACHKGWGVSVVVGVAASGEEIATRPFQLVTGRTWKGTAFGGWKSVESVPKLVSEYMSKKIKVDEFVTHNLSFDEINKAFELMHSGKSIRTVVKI
inactive: [1] -0.002 | [2] -0.053 | [3] 0.008 | [4] -0.037 | [5] -0.039 | [6] 0.011 | [7] -0.007 | [8] 0.058 | [9] -0.03 | [10] 0

ATP13A3 (UniProt Q9H7F0)
Sequence of UniProt Q9H7F0 (Q9H7F0 whole entry, looked up): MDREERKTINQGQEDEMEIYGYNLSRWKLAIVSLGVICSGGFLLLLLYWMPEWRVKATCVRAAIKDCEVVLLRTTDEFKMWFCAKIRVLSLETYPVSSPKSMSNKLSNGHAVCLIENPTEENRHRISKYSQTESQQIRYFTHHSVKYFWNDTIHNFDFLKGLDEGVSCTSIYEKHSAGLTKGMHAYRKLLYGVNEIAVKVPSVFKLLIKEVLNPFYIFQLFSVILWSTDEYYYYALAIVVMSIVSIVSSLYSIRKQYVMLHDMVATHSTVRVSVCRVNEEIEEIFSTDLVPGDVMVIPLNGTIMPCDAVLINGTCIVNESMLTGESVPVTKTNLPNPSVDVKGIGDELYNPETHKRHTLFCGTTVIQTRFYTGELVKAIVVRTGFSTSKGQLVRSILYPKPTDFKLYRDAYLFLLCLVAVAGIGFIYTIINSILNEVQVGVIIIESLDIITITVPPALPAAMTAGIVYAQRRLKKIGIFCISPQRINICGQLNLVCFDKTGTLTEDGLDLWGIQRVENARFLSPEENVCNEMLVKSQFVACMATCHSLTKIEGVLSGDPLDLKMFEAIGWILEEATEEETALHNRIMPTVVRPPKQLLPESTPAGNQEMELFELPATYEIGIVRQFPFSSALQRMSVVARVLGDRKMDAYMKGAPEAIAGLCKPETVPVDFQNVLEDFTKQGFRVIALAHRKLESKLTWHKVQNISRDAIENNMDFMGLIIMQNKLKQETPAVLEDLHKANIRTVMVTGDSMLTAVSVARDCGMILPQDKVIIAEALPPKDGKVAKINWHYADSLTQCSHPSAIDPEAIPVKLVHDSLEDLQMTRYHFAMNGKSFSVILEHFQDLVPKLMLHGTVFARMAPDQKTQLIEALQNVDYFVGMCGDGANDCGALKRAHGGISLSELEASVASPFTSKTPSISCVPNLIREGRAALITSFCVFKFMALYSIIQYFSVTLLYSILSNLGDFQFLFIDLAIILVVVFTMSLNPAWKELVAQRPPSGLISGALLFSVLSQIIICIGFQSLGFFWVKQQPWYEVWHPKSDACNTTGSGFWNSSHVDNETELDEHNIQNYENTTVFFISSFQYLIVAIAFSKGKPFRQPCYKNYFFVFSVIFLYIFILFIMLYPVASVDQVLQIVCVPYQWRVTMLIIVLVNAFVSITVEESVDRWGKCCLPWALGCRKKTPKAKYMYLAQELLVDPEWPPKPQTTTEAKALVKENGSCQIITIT
inactive: [1] -0.034 | [2] 0.054 | [3] -0.158 | [4] -0.027 | [5] -0.098 | [6] -0.078 | [7] -0.02 | [8] -0.038 | [9] 0.005 | [10] 0.104

ARL2BP (UniProt Q9Y2Y0)
inactive: [1] 0.287 | [2] -0.061 | [3] 0.062 | [4] -0.012 | [5] -0.074 | [6] -0.049 | [7] 0.028 | [8] 0.02 | [9] -0.025 | [10] 0.098

BID isoform 2 (UniProt P55957)
inactive: [1] 0.045 | [2] 0.016 | [3] 0.08 | [4] 0.016 | [5] -0.045 | [6] -0.006 | [7] 0 | [8] 0.089 | [9] 0.005 | [10] 0.038

BAD (UniProt Q92934)
inactive: [1] -0.103 | [2] 0.124 | [3] -0.073 | [4] -0.049 | [5] 0.103 | [6] -0.016 | [7] 0.115 | [8] 0.068 | [9] -0.037 | [10] 0.022

ANGEL1 (UniProt Q9UNK9)
inactive: [1] 0.024

BPHL (UniProt Q86WA6)
Sequence of UniProt Q86WA6 (Q86WA6 whole entry, looked up): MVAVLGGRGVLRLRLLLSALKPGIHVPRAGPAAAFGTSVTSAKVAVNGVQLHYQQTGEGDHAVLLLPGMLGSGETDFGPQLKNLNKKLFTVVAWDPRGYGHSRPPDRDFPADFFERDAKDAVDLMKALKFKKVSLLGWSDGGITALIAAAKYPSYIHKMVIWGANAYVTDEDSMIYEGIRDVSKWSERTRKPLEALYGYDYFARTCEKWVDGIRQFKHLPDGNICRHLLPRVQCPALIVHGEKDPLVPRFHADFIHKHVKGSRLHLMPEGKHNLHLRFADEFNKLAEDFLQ
inactive: [1] -0.118 | [2] -0.018 | [3] 0.017 | [4] -0.007 | [5] 0.004 | [6] 0.081 | [7] 0.049 | [8] -0.056 | [9] -0.033 | [10] 0.033

BCL9L (UniProt Q86UU0)
inactive: [1] -0.048 | [2] 0.017 | [3] -0.043 | [4] 0.028 | [5] 0.014 | [6] 0.02 | [7] 0.034 | [8] -0.067 | [9] 0.011 | [10] -0.007

AGAP3 isoform 4 (UniProt Q96P47)
inactive: [1] -0.051 | [2] 0.24 | [3] -0.02 | [4] 0.12 | [5] -0.073 | [6] 0.079 | [7] 0.28 | [8] -0.1 | [9] 0.038

APPL1 (UniProt Q9UKG1)
inactive: [1] -0.024 | [2] 0.069 | [3] 0.018 | [4] -0.076 | [5] -0.001 | [6] 0.079 | [7] -0.106 | [8] -0.023 | [9] -0.025 | [10] 0.033
